The list is not random: actives were taken first. Their share in the collection is about 1.9%.
GRK2 aptamer HTS: compounds blocking aptamer binding on GRK2 – biochemical, human GRK2, bead flow cytometry, HTS, primary screen. Beta-adrenergic receptor kinase 1 (Homo sapiens), P25098. FAM-aptamer displacement from GRK2. inhibition of aptamer binding, % at 10 µM. 330,000 compounds, 0.59% hits. AID 488847, 2010;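 active = inhibition of aptamer binding above 40%, roughly 3 SD of noise, on plates passing a quality check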;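 note: median bead fluorescence of bound FAM aptamer so fluorescent compounds give negative values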
MLLE-PAM2 inh: inhibitors of PABP1 MLLE–PAM2 peptide binding, primary screen, biochemical, fluorescence polarization, FITC-PAM2, GST-MLLE; inhibition, % at 20 µM; 360,000 compounds, 0.36% hits; AID 588489, 2011; in the data active = inhibition above about 35%, passing the limit was not always enough;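 note: plate controls were DMSO wells with GST-MLLE for no effect and wells lacking GST-MLLE protein for full effect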
PABP polyA inh: PABP poly(A) RNA binding inhibitors, primary screen, biochemical, fluorescence polarization, uHTS | Polyadenylate-binding protein 1 (Homo sapiens), P11940 | inhibition, % at 35 µM | 290,000 compounds, 1% hits | AID 2014, 2009;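 note: calls also rest on retests at 20 µM and on dose response follow-up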
PERK inh: block of dimerizer-induced PERK translation repression, primary screen, PERK inhibitor project, CHO PERK-DD cells, SEAP luminescence, HTS; Eukaryotic translation initiation factor 2-alpha kinase 3 (Homo sapiens), Q9NZJ5; CHO PERK-DD fusion, SEAP luminescence translation reporter; inhibition, % at 5.6 µM; 220,000 compounds, 0.17% hits; AID 1416, 2008;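 active = inhibition above the mean inhibition of all tested compounds plus 3 SD, set separately per screening campaign, cut at about 2.9% in these data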;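 note: PERK kinase domain activated by AP20187 dimerizer at 100 nM; 0% = DMSO with dimerizer and 100% = rapamycin at 8.4 µM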
eIF4H FP inh: human eIF4H binding inhibitors, primary screen, translation initiation inhibitor project, biochemical, uHTS, fluorescence polarization. Eukaryotic translation initiation factor 4H (Homo sapiens), Q15056. eIF4H fluorescence polarization binding assay. inhibition, % at 35 µM. 290,000 compounds, 0.94% hits. AID 2012, 2009;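 note: calls also rest on retests at 20 µM and on dose response follow-up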
* = called active by the depositor. Unless noted, the rule behind the calls is not given here.

For O=C1CCCC(=O)C1CS(=O)(=O)c1ccccc1 the results were GRK2 aptamer HTS 0.0, MLLE-PAM2 inh 52.2*, PABP polyA inh 7.4, PERK inh -0.4 and eIF4H FP inh -7.6.
For O=C1[C@H](Oc2ccccc2)[C@@H](c2ccccc2)N1c1ccncc1 the results were GRK2 aptamer HTS 6.0 and MLLE-PAM2 inh -15.3.
`COc1ccc(N(CC(=O)NCc2ccccc2OC)S(=O)(=O)c2ccc(C)cc2)cc1Cl` gave GRK2 aptamer HTS 0.0, MLLE-PAM2 inh 4.9, PABP polyA inh -2.5 and eIF4H FP inh -0.5.
`CCCCn1c(N)c(N(CCC(C)C)C(=O)c2cc(-c3ccco3)nc3ccccc23)c(=O)[nH]c1=O` gave GRK2 aptamer HTS 17.0, MLLE-PAM2 inh 4.1, PABP polyA inh 19.5* and eIF4H FP inh 59.6*.
`Cc1cc(C)cc(NC(=O)c2sc3nc(C)cc(C)c3c2N)c1` gave GRK2 aptamer HTS 0.0, MLLE-PAM2 inh 25.5, PABP polyA inh -3.8 and eIF4H FP inh -3.0.
Screening CC1CN=C(NC(=O)c2cccc([N+](=O)[O-])c2)S1 (stereo not given) returned GRK2 aptamer HTS 0.0, MLLE-PAM2 inh 41.5*, PABP polyA inh 10.3 and eIF4H FP inh 9.1.
`CC(=O)N1CCc2cc(NC(=O)C3(C)CCN3Cc3ccc(C(C)C)cc3)ccc21` (stereo not given) gave MLLE-PAM2 inh 8.1.
Screening CCc1cnc(Nc2nc(C(N)Cc3ccc(F)cc3)cs2)nc1 (stereo not given) returned MLLE-PAM2 inh 10.9.
For COc1cc(C(=O)NNC(=O)/C=C/c2ccco2)cc(OC)c1OC the results were GRK2 aptamer HTS 42.0* and MLLE-PAM2 inh -1.5.
Screening CCOC(=O)c1c(C)[nH]c(C(=O)N/N=C\c2ccccc2O)c1C returned GRK2 aptamer HTS 1.0, MLLE-PAM2 inh 8.1, PABP polyA inh 59.3*, PERK inh 0.5 and eIF4H FP inh 14.0.
Screening COc1ccccc1NC(=O)CCCCC(=O)Nc1ccccc1OC returned GRK2 aptamer HTS 0.0, MLLE-PAM2 inh -0.7, PABP polyA inh 3.6 and eIF4H FP inh -2.8.
O=C(O)CC(c1ccccc1)n1cccc1 (stereo not given) was read as GRK2 aptamer HTS 0.0, MLLE-PAM2 inh 4.3, PABP polyA inh 2.7, PERK inh 1.2 and eIF4H FP inh -13.9.
`Nc1ccc(S(=O)(=O)Nc2nc3ccccc3o2)cc1` gave GRK2 aptamer HTS 3.0, MLLE-PAM2 inh 11.3, PABP polyA inh 29.0* and eIF4H FP inh 55.2*.
For COC(=O)c1cccc(NC(=S)Nc2ccc(Cl)c(Cl)c2)c1 the results were GRK2 aptamer HTS 1.0, MLLE-PAM2 inh 16.7, PABP polyA inh 0.9, PERK inh 2.1 and eIF4H FP inh -6.3.
Cc1ccc(/C=C/c2ccc(=O)n(Cc3ccc(Cl)cc3Cl)n2)cc1 was read as GRK2 aptamer HTS 2.0, MLLE-PAM2 inh -9.6, PABP polyA inh -6.0, PERK inh 3.0* and eIF4H FP inh -3.1.
Screening COc1ccccc1N1CC(C(=O)Nc2nnc(SCC(=O)N3CCOCC3)s2)CC1=O (stereo not given) returned GRK2 aptamer HTS 3.0, MLLE-PAM2 inh 4.8, PABP polyA inh -6.9 and eIF4H FP inh -11.3.
For O=C(Nc1ccccc1)c1ccc2nc(-c3ccco3)c(-c3ccco3)nc2c1 the results were GRK2 aptamer HTS 1.0, MLLE-PAM2 inh 3.1, PABP polyA inh 71.2*, PERK inh 0.3 and eIF4H FP inh 99.9*.
Screening Cc1ccc(C)n1-c1sccc1C(=O)O returned MLLE-PAM2 inh 45.5*, PABP polyA inh 118.8, PERK inh -0.4 and eIF4H FP inh 107.3.
`CCCc1nc2c(C)cc(Br)cn2c1Cc1ccc(C)cc1` gave MLLE-PAM2 inh -0.5.
